mHTT CaM bind = disrupts binding of mutant huntingtin to calmodulin; P42858; AlphaScreen His-mHTT/GST-CaM binding, luminescence; inhibition, % at 15 µM; hit rate 3.6% among 190,000;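 further: 0% = both proteins with DMSO and 100% = one protein alone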
Pf apPOL block = Pf-apPOL DNA polymerase inhibition | Recombinant Pf-apPOL, molecular beacon fluorescence, 1.5 h | inhibition, % at 10 µM | hit rate 0.25% among 210,000 | AID 1794808
The depositor's hits bear a star; i = inactive; nt = no result shown; ! = repeats disagree. Rows were chosen to be rich in hits. Some 3.5% of all compounds tested hit in one or more screens of this group. No stated cut-off is given here; in the data, active means inhibition above about 50%; inactive means the rest.

SMILES | mHTT CaM bind | Pf apPOL block
Cc1cccc(CNC(=O)c2nn(C)c3c2CN(C(=O)CC(C)C)CC3)c1 | 48.9 | -4.0
CCc1c(C)nc2c(-c3ccc(Cl)cc3)c[nH]n2c1=O | 2.0 | 12.2
COCCn1c(C2CCN(S(=O)(=O)c3ccc(F)c(C)c3)C2)nc2cccnc21 (stereo not drawn) | -0.3 | -5.6
O=C(c1ccccn1)N1CCCC2(C1)Nc1ccccc1NC2=NC1CCCC1 (stereo not drawn) | 24.1 | 0.5
CCC(=O)Nc1cccc(-c2noc(C3CCN(C(=O)c4ccoc4)CC3)n2)c1 | 4.1 | 1.0
O=[N+]([O-])c1ccc(O)c(C=Nc2cccc3ncccc23)c1 | 26.0 | -1.5
O=C(NCCCn1ncccc1=O)c1ccc2nsnc2c1 | -15.3 | -4.9
CCc1ccc(C(=O)CC(c2ccccc2)C2CCCC2=O)cc1 (stereo not drawn) | -10.9 | -15.4
CC(=O)N1CCc2cc(Br)cc(S(=O)(=O)NCCN3CCCc4ccccc43)c21 | 39.0 | -6.9
Cn1cccc1CN1CCC(c2nc(-c3ccccc3)no2)C1 (stereo not drawn) | 50.2* | 1.8
CC(C)C(C(=O)O)N1C(=O)c2c(Cl)c(Cl)c(Cl)c(Cl)c2C1=O (stereo not drawn) | 4.0 | -0.2
COC(=O)c1ccc(NC(=O)C(=O)NCc2ccc3c(c2)OCO3)cc1 | -11.5 | -2.7
COc1cccc(C(=O)Nc2c3c(nn2-c2ccc(C)cc2C)CSC3)c1OC | 50.0* | -2.7
CCOc1ccc(-n2nc3ccc(NC(=O)c4ccc(OC)c(OC)c4)cc3n2)cc1 | -5.0 | -0.9
CC1CCN(CCNc2ccc(-c3nc(-c4ccc(F)cc4)no3)cn2)CC1 | 50.9* | -4.3
CCC(C)NC(=O)CN1CCN(C(=O)Nc2ccc(Br)cc2)CC1=O (stereo not drawn) | -9.0 | -3.4
CC(C)N1C(=O)C(C)(C(=O)Nc2ccc(F)c(Cl)c2)Oc2cccnc21 (stereo not drawn) | 99.6* | -5.2
CCSc1ccc(Cc2nnc(NC(=O)c3ccc(S(=O)(=O)N(C)C)cc3)o2)cc1 | 61.3* | -253.1
O=C(CCCOc1ccc(Cl)cc1Cl)N1CCN(c2ccc(F)cc2)CC1 | 76.5* | 9.4
COc1cc(C=C2Oc3c(ccc4c3CN(c3ccc5c(c3)OCO5)CO4)C2=O)cc(OC)c1OC | 59.1* | -1.4
Cn1c(=NC(=O)c2ccc(S(=O)(=O)N3CCOCC3)cc2)sc2cc(F)ccc21 | -5.0 | -5.0
O=C(Nc1cccc2c1C(=O)NC2=O)c1ccc(Cl)s1 | 100.1* | 1.3
CN1C(=O)Cc2cc(C(=O)N3CCN(c4ccccc4F)CC3)ccc21 | 17.9 | 3.2
CCN(CC)c1ccc(N=C2C=CC(=O)c3ccccc32)c(C)c1 | nt | -0.3
COc1cc(Sc2ccc(Cl)cc2)ccc1[N+](=O)[O-] | nt | -6.5
SMILES | mHTT CaM bind | Pf apPOL block
CCc1ccccc1N(CC(=O)Nc1ccccc1C(=O)NC(C)C)S(C)(=O)=O | -0.9 | -2.6
COc1ccc(OC)c(Nc2nc(C)nc3sc(C)cc23)c1 | 52.0* | -13.5
CCCCC[C@@H](C)N1C[C@@H](COCc2ccccc2)Oc2cc(N3CCC[C@@H]3CO)ccc2S1(=O)=O | 21.9 | -5.5
COc1ccc(Cl)cc1CN1CCN(c2ccc(N3C(=O)CC(C)C3=O)cc2[N+](=O)[O-])CC1 (stereo not drawn) | 73.0* | -16.6
CCOc1ccccc1NC(NC(=O)c1ccco1)C(=O)c1ccc(Cl)cc1 (stereo not drawn) | 43.0 | -4.4
Cc1cccc(NC(=O)N2CCC3(CC2)NC(=O)c2ccccc2N3C)c1 | -10.4 | 0.2
O=c1/c(=C/c2ccc(F)cc2)sc2nc(-c3ccc(Br)cc3)nn12 | -4.0 | 4.2
O=C1C=CC(=NS(=O)(=O)c2cccc(C(=O)O)c2)C=C1 | 58.0* | 58.6*
c1ccc(N2CCN(c3ccccc3)C2c2cccnc2)cc1 | 58.0* | -3.3
CN(CC(=O)N1CCCC1)S(=O)(=O)c1ccc2[nH]c3c(c2c1)CCCC3 | 0.6 | -0.7
Cc1ccc(NC(=O)C2OC3OC(C)(C)OC3C3OC(C)(C)OC23)cc1Cl (stereo not drawn) | -2.4 | -3.9
Cc1ccc(C2CC(c3ccc(Br)cc3)n3ncnc3N2)cc1 (stereo not drawn) | 53.0* | -4.6
Cc1ccc(S(=O)(=O)CC2OC(n3cc(I)c(=O)[nH]c3=O)CC2O)cc1 (stereo not drawn) | nt | -18.9
CCOc1cc(-c2ccc(SC)cc2)cc(=O)c2c(C)oc(C)c12 | 70.0* | 4.0
COc1ccc(Cc2nnc(NC(=O)Nc3cccs3)o2)cc1 | 53.6* | -0.9
Cc1nnc(NC(=O)c2ccc(S(=O)(=O)N3CCCC(C)C3)cc2)o1 (stereo not drawn) | 24.0 | -4.2
C=CCn1c(SCC(=O)c2ccc(F)cc2)nnc1-c1cccs1 | -0.5 | -7.9
O=C(Nc1cc(-c2ccco2)nn1-c1cc(C(F)(F)F)cc(C(F)(F)F)c1)C1CCC1 | nt | 90.8*
CC1=CC(=O)C(C(C)C)=C/C1=N\OC(=O)c1ccc(C)cc1 | i | -5.5

Compound activity: PubChem, University of Kansas High Throughput Screening Laboratory
